The source of these data is PubChem BioAssay (NCATS).

Inconclusive results are not listed. The source made the active and inactive calls. The call rests on the fitted dose curve; in most records, active means well fitted curve in the direction sought with a large enough effect; inconclusive means small, poorly fitted or top-dose-only effect, or another doubt; inactive means no such curve, though single readings can be large; an effect the other way counts as inactive or inconclusive.

Assay [1] can be described thus: Confirmatory screen GU Rhodamine qHTS for Zika virus inhibitors qHTS (AID 1347157). Further: potency means the concentration at half of the fitted maximal effect; nearly all actives have a fitted effect of over 70% in size. The gist of the method:
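In dose–response format, inhibition of unlinked protease (25 nM) was measured with 1.5 microM bis-peptide Rhodamine110 substrate. Aprotinin served as the intraplate control.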

In assay [2] the test system is Zika virus NS2B-NS3 protease (unlinked complex). Nature of the assay: Primary screen GU Rhodamine qHTS for Zika virus inhibitors: Unlinked NS2B-NS3 protease assay (AID 1347159). Further: potency means the concentration at half of the fitted maximal effect; nearly all actives have a fitted effect of over 60% in size. Put shortly: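 Noncovalent NS2B hydrophilic domain–NS3 protease domain complex (25 nM) preincubated 15 min at room temperature with compounds (up to 114 microM) in 10 mM Tris-HCl pH 8.0, 0.01% Tween 20; 1.5 microM Rhodamine110 substrate added, fluorescence change over 15 min fitted to Hill equation.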
A general note: qHTS replaces the single test concentration by a dilution series.

Assay [3] relates to Zika virus NS2B-NS3 protease (linked construct). Nature of the assay: Primary screen NINDS Rhodamine qHTS for Zika virus inhibitors (AID 1347160). Further: nearly all actives have a fitted effect of over 55% in size. Further: potency means the concentration at half of the fitted maximal effect. The gist of the method: (§1)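 Purified linked NS2B-NS3 protease (NS2B hydrophilic domain joined to NS3 protease by flexible linker), 25 nM in 10 mM Tris-HCl pH 8.0, 0.01% Tween 20. Compounds titrated, 15 min preincubation at room temperature; 1.5 microM Rhodamine110 substrate, FITC fluorescence change over 15 min.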

The nature of assay [4]: Confirmatory screen NINDS Rhodamine qHTS for Zika virus inhibitors (AID 1347161). Further: potency means the concentration at half of the fitted maximal effect; nearly all actives have a fitted effect of over 60% in size. Put shortly: as §1
Assay [5] in a line: Tertiary RLuc qRT-PCR qHTS assay for Zika virus inhibitors (AID 1347169). Further: top concentration of the series differs between compounds; nearly all actives have a fitted effect of over 55% in size. The gist of the method:
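Inhibition of ZIKV-RLuc replication in Vero cells, read as Renilla luminescence 1-1.5 hrs after live-cell substrate addition, following 48-72 hrs infection at MOI 1-2 in presence of compound.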

Assay [6] has as its system Zika virus NS2B-NS3 protease (linked construct). Nature of the assay: Confirmatory screen NINDS AMC qHTS for Zika virus inhibitors (AID 1347152). Further: nearly all actives have a fitted effect of over 70% in size. Further: potency means the concentration at half of the fitted maximal effect. Put shortly: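 Concentration-response confirmation used the NINDS linked protease (NS2B hydrophilic domain joined to NS3 protease domain), 1 nM, with a 15-min compound preincubation. Substrate, Nle-KRR-AMC at 10 microM, was read by UV fluorescence before and after 15 min.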

Assay [7] in a line: ZIKV-mCherry secondary qHTS for Zika virus inhibitors (AID 1347158). Further: top concentration of the series differs between compounds. Put shortly:
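Vero, 5,000 cells/well, o/n 37 °C; cpd pin-transferred in DMSO; ZIKV-mCherry MOI 1, 48-72 h 37 °C; 32% PFA stock fix, Hoechst; imaged 10x DAPI/mCherry; mCherry+ threshold 450 RFU; % infection.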

Assay [8] deals with Zika virus NS2B-NS3 protease (linked). The experiment in a line: 384 well plate NINDS AMC confirmatory qHTS for Zika virus inhibitors (AID 1347163). Further: potency means the concentration at half of the fitted maximal effect; nearly all actives have a fitted effect of over 50% in size. Put shortly:
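Linked NS2B-NS3 protease (final 5 nM, 30 nM or 60 nM) was preincubated with compounds (final up to 1 mM) for ~15 minutes. Ac-VKTGKR-AMC substrate (final 30 microM) then reacted for 25 minutes at room temperature in the dark. Fluorescence (ex 355/em 460 nm) was normalized to no-enzyme and no-inhibitor controls.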

Assay [9] relates to Zika virus NS2B-NS3 protease (linked construct). The experiment in a line: 384 well plate NINDS Rhodamine confirmatory qHTS for Zika virus inhibitors (AID 1347164). Further: potency means the concentration at half of the fitted maximal effect; nearly all actives have a fitted effect of over 65% in size. Put shortly: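 Cleavage of Ac-LKRR-Rhodamine 110 (10 microM final) by linked protease (final 5, 30 or 60 nM) was followed as fluorescence at 485/538 nm after 25 min, room temperature, dark. Compounds preincubated ~15 min.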

Assay [10] can be described thus: Vero cells viability qHTS for Zika virus inhibitors (AID 1347167). The gist of the method:
(§2)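 Compounds were tested in concentration series on cells grown in DMEM containing 4% FBS. After 24 to 48 hours, cellular ATP was measured by luminescence with CellTiter Glo.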

Assay [11] is described as follows: HepG2 cells viability qHTS for Zika virus inhibitors (AID 1347168). The gist of the method: as §2
Assay [12] is described as follows: OV-KATE Cancer Cell Toxicity qHTS against the NCATS CANVASS Library (AID 1347345). Put shortly:
(§3)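 Bortezomib titration and single-dose wells served as plate controls. Test compounds, 11 points, acted on 1000 cells/well for 72 h at 37 degrees C; CellTiter-Glo luminescence quantified remaining viable cells.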

The nature of assay [13]: HPAF-II Cancer Cell Toxicity qHTS against the NCATS CANVASS Library (AID 1347346). Further: series mostly up to about 38 µM; nearly all actives have a fitted effect of over 55% in size. The gist of the method:
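Luminescence from CellTiter-Glo, added after 72 h compound exposure and a 15 min room-temperature incubation, served as the viability readout. HPAF-II cells (1000/well) received an 11-point concentration series.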

Assay [14] can be described thus: UWB1.289 Cancer Cell Toxicity qHTS against the NCATS CANVASS Library (AID 1347347). Further: series mostly up to about 38 µM; nearly all actives have a fitted effect of over 60% in size. Put shortly: as §3
The nature of assay [15]: OV-SAHO Cancer Cell Toxicity qHTS against the NCATS CANVASS Library (AID 1347348). Further: series mostly up to about 38 µM; nearly all actives have a fitted effect of over 55% in size. Put shortly: as §3
Assay [16] in a line: Panc-1005 Cancer Cell Toxicity qHTS against the NCATS CANVASS Library (AID 1347349). Further: series mostly up to about 38 µM; nearly all actives have a fitted effect of over 60% in size. Put shortly: as §3
A short description of assay [17]: SW1088 Cancer Cell Toxicity qHTS against the NCATS CANVASS Library (AID 1347350). Further: potency means the concentration at half of the fitted maximal effect; nearly all actives have a fitted effect of over 75% in size. Put shortly: as §3
Assay [18] is described as follows: U-118MG Cancer Cell Toxicity qHTS against the NCATS CANVASS Library (AID 1347351). Further: series mostly up to about 38 µM. The following applies: outcome: dose series up to 38.3 µM. The gist of the method:
as §3

The subject of assay [19] is Zika virus NS2B-NS3 protease (unlinked complex). Nature of the assay: Confirmatory screen GU AMC qHTS for Zika virus inhibitors (AID 1347153).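 Further: enzyme at 25 nM with substrate at 10 µM below its Km of 18.3 µM; potency means the concentration at half of the fitted maximal effect; nearly all actives have a fitted effect of over 70% in size.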 The gist of the method:
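Noncovalent NS2B hydrophilic domain/NS3 protease complex (25 nM) in 10 mM Tris-HCl pH 8.0, 0.01% Tween 20 was preincubated 15 min at room temperature with compounds. Then 10 µM AMC substrate (Km 18.3 µM) was added; fluorescence was read over 15 min and fitted to a 4-parameter Hill equation.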

With `CC1(C)[C@H]2C[C@H](C/C=C\CCCC(=O)O)[C@@H](NC(=O)c3csc4ccc(O)cc34)[C@@H]1C2`, the Potency in [1] was 24.8 µM (active); in [2] it was 14.1 µM (active); in [4] it was 31.2 µM (active). For the same compound, the Potency entry in assay [3] and in assay [5] was “inactive” in each case.
For the compound `C/C(=C\CC/C(C)=C/CC[C@]1(C)CCc2cc(O)cc(C)c2O1)CC/C=C(\C)C(=O)O`, the Potency in assay [6] is 19.2 µM (active); in assay [1], 3.83 µM (active); in assay [2] it was 8.91 µM (active); in assay [3], 2.2 µM (active); in assay [4], 1.92 µM (active); in [8], 5.01 µM (active). For the same compound, the Potency in assay [9] is 2.51 µM (active); in assay [17], 18.8 µM (active). For the same compound, the Potency entry in [7] and in [5] was “inactive” in each case. Besides, the call in [10], in assay [11], in [12], in [13], in [14] and in [15] was inactive. The compound was called inactive in [16] and in assay [18].
Turning to `CCOc1ccc(-c2cc(NC(=O)c3c(F)cccc3F)c(C(=O)O)s2)cc1`, the Potency in assay [6] is 17.5 µM (active); in [19] it was 27.8 µM (active); in assay [1] it was 4.41 µM (active); in assay [3], 5.01 µM (active); in assay [4], 3.12 µM (active); in assay [8], 7.08 µM (active). Moreover, in [9], the Potency is 5.01 µM (active). The call in assay [10] and in [11] was inactive.
Consider `CC1C(O)C(O)C2C(C(=O)OCCc3ccc(O)cc3)=COC(O[C@@H]3O[C@H](CO)[C@@H](O)[C@H](O)[C@H]3O)C12` (some centres not stated), for which the Potency result in [6] and in [5] was “inactive” each time. Further, the Potency was 8.57 µM (active) in assay [1], 8.91 µM (active) in [3], 15.2 µM (active) in assay [4] and 3.98 µM (active) in assay [9]. For the same compound, the result in assay [10] and in assay [11] was inactive.
Take `C/C(=C\CCC(C)CCO)C(=O)OC[C@H]1O[C@@H](O[C@@H]2OC=C(C(=O)O)[C@H]3CC[C@](C)(O)[C@@H]23)C(O)[C@@H](O)C1O` (some centres not stated): the Potency was 13.6 µM (active) in assay [6]; 4.29 µM (active) in assay [1]; 7.94 µM (active) in assay [2]; 5.62 µM (active) in [3]; 2.15 µM (active) in assay [4]. Besides, the call in [10] and in assay [11] was inactive.
